This note sets out measurements from PubChem BioAssay (Tox21).

Assay [1] concerns the target Retinoic acid receptor RXR-alpha (Homo sapiens) (UniProt P19793). As to the kind of experiment: qHTS assay to identify small molecule agonists of the RXR signaling pathway (AID 1159527; calls by dose curve; note: nearly all actives have a fitted effect of over 35% in size). The gist of the method: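 Read-out: beta-lactamase FRET ratio (405 nm excitation, 460 and 530 nm emission) after 2 hr substrate loading at room temperature. Cells were RXR-alpha-UAS-bla HEK 293T treated with compounds for 16 hr in 2% charcoal-stripped FBS medium.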
Background: In qHTS, concentration-response curves come from the screen itself.

Assay [2] is described as follows: qHTS assay to identify small molecule agonists of the RXR signaling pathway - cell viability counter screen (AID 1159529). Note: series mostly up to about 77 µM; nearly all actives have a fitted effect of over 50% in size. An outline of the steps: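 HEK 293T RXRa-bla cells, 2% CS-FBS; 5 h settle; cpd 16 h 37 C, 5% CO2; CellTiter-Glo 30 min RT, luminescence. Tetraoctyl ammonium bromide as positive control.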
Assay [3] is described as follows: qHTS assay to identify small molecule antagonists of the retinoid acid receptor (RAR) signaling pathway - cell viability counter screen (AID 1159551). Note: nearly all actives have a fitted effect of over 35% in size. The gist of the method:
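Cytotoxicity counter screen: ATP content quantified by CellTiter-Glo luminescence in C3RL4 cells treated 6 hr at 37 C with compound and retinol (1 uM final). Cells plated at 1,000/well and cultured overnight before dosing.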

The nature of assay [4]: qHTS assay to identify small molecule antagonists of the retinoic acid receptor (RAR) signaling pathway (AID 1159552; note: nearly all actives have a fitted effect of over 50% in size). The gist of the method: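 Cells of the C3RL4 line were seeded, incubated overnight, then dosed with compounds in DMSO followed immediately by retinol (1 uM final). Six hours later luciferase detection reagent went in; signal was measured after 30 min at RT.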

Assay [5] can be described thus: qHTS assay to identify small molecule agonists of the retinoic acid receptor (RAR) signaling pathway (AID 1159553). The gist of the method: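 Luminescence was measured 30 min after luciferase reagent addition at room temperature. Before that, C3RL4 reporter cells (1,000 per well, plated overnight) were treated with compound for 6 hr at 37 C and 5% CO2.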
Assay [6] can be described thus: qHTS assay to identify small molecule antagonists of the estrogen related receptor (ERR) signaling pathway from Tox21 library - cell viability counter screen (AID 1224834). Note: nearly all actives have a fitted effect of over 30% in size. The gist of the method:
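CellTiter-Fluor fluorescence, read after 30 min at 37 C, measures viability of ERR cells. Cells plated at 2,000/well and incubated 6 h before pin-tool compound addition, then exposed 17.5 hours at 37 C.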

Assay [7] is described as follows: qHTS assay to identify small molecule agonists of the constitutive androstane receptor (CAR) signaling pathway - cell viability counter screen (AID 1224836). Note: series mostly up to about 92 µM; nearly all actives have a fitted effect of over 45% in size. An outline of the steps: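 HepG2-CYP2B6-hCAR, 2500 cells/well, 4 h pre-incubation; cpd 15 conc + PK11195 0.75 uM final; 23 h, 37 C/5% CO2; CellTiter-Fluor, fluorescence.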
Assay [8] can be described thus: qHTS assay to identify small molecule antagonists of the constitutive androstane receptor (CAR) signaling pathway - cell viability counter screen (AID 1224837). Note: series mostly up to about 92 µM; nearly all actives have a fitted effect of over 45% in size. The gist of the method:
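Cytotoxicity counter-screen: CellTiter-Fluor fluorescence after 23 h compound exposure (15-point qHTS) in double-stable HepG2-CYP2B6-hCAR cells, with 50 nM CITCO added.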

For assay [9], the target named is Nuclear receptor subfamily 1 group I member 3 (Homo sapiens) (UniProt Q14994). As to the kind of experiment: qHTS assay to identify small molecule antagonists of the constitutive androstane receptor (CAR) signaling pathway (AID 1224838).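 Note: HepG2 cells stably expressing hCAR with CYP2B6 luciferase reporter stimulated by CITCO; nearly all actives have a fitted effect of over 40% in size.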 An outline of the steps: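 Antagonism measured as luciferase signal (ONE-Glo, 30 min, room temperature) in CAR-stimulated cells: HepG2-CYP2B6-hCAR double-stable line exposed 24 hr at 37 C to compound in a 15-point series plus 50 nM CITCO.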
Nuclear receptor subfamily 1 group I member 3 (Homo sapiens), sequence (Q14994 whole entry, looked up): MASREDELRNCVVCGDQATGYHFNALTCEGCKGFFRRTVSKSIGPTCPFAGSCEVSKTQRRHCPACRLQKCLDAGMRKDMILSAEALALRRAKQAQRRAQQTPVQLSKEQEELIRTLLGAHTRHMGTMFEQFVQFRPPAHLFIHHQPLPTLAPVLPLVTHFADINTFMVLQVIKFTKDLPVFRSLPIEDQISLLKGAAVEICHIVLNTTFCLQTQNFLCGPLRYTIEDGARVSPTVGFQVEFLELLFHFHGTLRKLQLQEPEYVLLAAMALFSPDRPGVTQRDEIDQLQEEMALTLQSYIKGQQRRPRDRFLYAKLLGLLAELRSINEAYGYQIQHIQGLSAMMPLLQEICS

Assay [10] has the same target. As to the kind of experiment: qHTS assay to identify small molecule agonists of the constitutive androstane receptor (CAR) signaling pathway (AID 1224839). Note: nearly all actives have a fitted effect of over 15% in size. Note: potency is the fitted concentration of half-maximal effect. The gist of the method:
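HepG2-CYP2B6-hCAR cells, 2500/well, 4 h pre-incubation; compounds 15 conc.; PK11195 0.75 uM final; 24 h, 37 C/5% CO2; ONE-Glo luciferase read.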

Assay [11] can be described thus: qHTS assay to identify small molecule antagonists of the estrogen related receptor signaling pathway with the pleiotropic PPARgamma coactivator (PGC) from Tox21 10K library - cell viability counter screen (AID 1224840; active = well fitted cell-killing curve with a large enough effect in the repeat runs, not every such curve was filed as active; note: nearly all actives have a fitted effect of over 40% in size). The gist of the method: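 Counter-screen for cytotoxicity: after 17.5 h compound exposure at 37 C, CellTiter-Fluor reagent added to PGC/ERR cells for 30 min and fluorescence read. Cells were seeded at 2,000 per well 6 h before dosing.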

Assay [12] is described as follows: qHTS assay to identify small molecule antagonists of the estrogen related receptor signaling pathway with the pleiotropic PPARgamma coactivator (PGC) from Tox21 10K library (AID 1224841; call rule not given here; note: series mostly up to about 92 µM; actives are mostly falling curves and most rising ones were filed inactive; nearly all actives have a fitted effect of over 50% in size). An outline of the steps:
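Luminescence (One-Glo, 30 min at room temperature) after 18 h compound treatment at 37 C of PGC/ERR reporter cells plated at 2,000 cells/well and settled 6 h beforehand.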

Assay [13] is described as follows: qHTS assay to identify small molecule agonists of the estrogen related receptor signaling pathway with the pleiotropic PPARgamma coactivator (PGC) from Tox21 10K library (AID 1224842). Note: nearly all actives have a fitted effect of over 15% in size. The gist of the method:
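PGC/ERR reporter cell line, 2,000 cells per well, incubated 6 h at 37 C before 23 nL compound in DMSO was added. After 18 h at 37 C, One-Glo luminescence read following 30 min at room temperature.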

The target in assay [14] is Luciferin 4-monooxygenase (Photinus pyralis) (UniProt P08659). As to the kind of experiment: qHTS assay to identify small molecule inhibitors of firefly luciferase (AID 1224835). Note: series mostly up to about 120 µM; nearly all actives have a fitted effect of over 25% in size. An outline of the steps:
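Biochemical qHTS: compounds run as interplate titrations against purified firefly enzyme, with D-luciferin and ATP each at its KM concentration. Light output recorded by CCD imaging.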

Assay [15] in a line: qHTS assay to identify small molecule antagonists of the estrogen related receptor (ERR) signaling pathway - cell viability counter screen (AID 1224818). Note: series mostly up to about 46 µM. The gist of the method:
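Cytotoxicity counter screen: fluorescence from CellTiter-Fluor, added after 17.5 h compound exposure at 37 C and read 30 min later. ERR cell line seeded at 2,000 cells/well, preincubated 6 h before dosing.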

Assay [16] can be described thus: qHTS assay to identify small molecule antagonists of the estrogen related receptor (ERR) signaling pathway (AID 1224819;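 note: luminescence from an ERR-driven luciferase reporter measured with One-Glo reagent; series mostly up to about 46 µM; nearly all actives have a fitted effect of over 50% in size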). An outline of the steps: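 LOPAC library screened for antagonism as reduced One-Glo luminescence in ERR reporter cells (2,000/well). Compounds were added after 6 h pre-incubation and left 18 h at 37C; reading followed a 30 min room-temperature reagent step.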

Assay [17] is described as follows: qHTS assay to identify small molecule agonists of the estrogen related receptor (ERR) signaling pathway (AID 1224820). The gist of the method:
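An ERR cell line provided by NTP was seeded at 2,000 cells per well and allowed to settle for 6 h before compounds in DMSO were added. After 18 h at 37 C, luciferase activity was measured by One-Glo luminescence.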

The test system of assay [18] is estrogen-related receptor alpha (ERRalpha) with PGC-1alpha coactivator, human. As to the kind of experiment: qHTS assay to identify small molecule antagonists of the estrogen related receptor signaling pathway with the pleiotropic PPARgamma coactivator (PGC) (AID 1224821; calls by dose curve). An outline of the steps: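 A PGC/ERR cell line supplied by NTP is seeded, allowed 6 h at 37 C, and treated with test compounds in DMSO for 18 h. Signal is then measured as luciferase luminescence using One-Glo.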

The nature of assay [19]: qHTS assay to identify small molecule antagonists of the estrogen related receptor signaling pathway with the pleiotropic PPARgamma coactivator (PGC) cell viability counter screen (AID 1224822; note: series mostly up to about 46 µM). The gist of the method: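 Viability counter-screen read by fluorescence intensity after 30 min with CellTiter-Fluor at 37 C; PGC/ERR reporter cells were exposed to compounds for 17.5 h at 37 C following a 6 h preincubation.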

The nature of assay [20]: qHTS assay to identify small molecule agonists of the estrogen related receptor signaling pathway with the pleiotropic PPARgamma coactivator (PGC) (AID 1224823). An outline of the steps:
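Compounds dissolved in DMSO are added by pin tool to PGC/ERR cells that have settled for 6 h, and incubation continues 18 h at 37 C. Reporter output is measured as One-Glo luminescence.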

Inconclusive results are not listed. The source made the active and inactive calls. Unless noted, calls come from the whole dose curve; as a rule, active = well fitted curve in the direction sought with a large enough effect in the repeat runs; inconclusive = weak or mixed curves; inactive = no such curve, though single readings can be large; an effect the other way counts as inactive or inconclusive.

Luciferin 4-monooxygenase (Photinus pyralis), sequence (P08659 whole entry, looked up): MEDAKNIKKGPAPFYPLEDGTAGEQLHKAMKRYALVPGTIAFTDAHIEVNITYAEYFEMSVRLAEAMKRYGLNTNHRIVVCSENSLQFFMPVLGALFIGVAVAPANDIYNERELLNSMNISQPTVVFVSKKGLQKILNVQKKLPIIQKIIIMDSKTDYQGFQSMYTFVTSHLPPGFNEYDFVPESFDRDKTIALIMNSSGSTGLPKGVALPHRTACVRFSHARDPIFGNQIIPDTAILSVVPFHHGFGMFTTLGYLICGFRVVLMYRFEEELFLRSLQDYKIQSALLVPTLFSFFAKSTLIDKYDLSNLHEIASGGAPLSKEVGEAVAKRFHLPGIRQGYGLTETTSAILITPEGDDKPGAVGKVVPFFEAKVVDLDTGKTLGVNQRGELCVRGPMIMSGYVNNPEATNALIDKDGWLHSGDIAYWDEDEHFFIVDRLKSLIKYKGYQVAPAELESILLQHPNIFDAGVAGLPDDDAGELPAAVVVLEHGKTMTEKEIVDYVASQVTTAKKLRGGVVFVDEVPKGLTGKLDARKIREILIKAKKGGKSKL
Retinoic acid receptor RXR-alpha (Homo sapiens), sequence (P19793 whole entry, looked up): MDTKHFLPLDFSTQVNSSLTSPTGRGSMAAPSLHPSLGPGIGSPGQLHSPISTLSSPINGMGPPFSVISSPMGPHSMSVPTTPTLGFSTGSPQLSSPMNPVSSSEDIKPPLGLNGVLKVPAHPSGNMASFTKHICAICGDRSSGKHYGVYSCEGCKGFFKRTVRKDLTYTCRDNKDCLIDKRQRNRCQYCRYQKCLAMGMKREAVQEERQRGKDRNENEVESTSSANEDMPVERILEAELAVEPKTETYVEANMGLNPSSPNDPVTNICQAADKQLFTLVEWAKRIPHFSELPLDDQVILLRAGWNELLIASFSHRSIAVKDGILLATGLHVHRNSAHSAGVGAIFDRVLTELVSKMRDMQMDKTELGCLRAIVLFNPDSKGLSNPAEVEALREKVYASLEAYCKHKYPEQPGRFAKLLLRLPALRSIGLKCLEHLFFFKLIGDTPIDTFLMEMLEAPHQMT

For `CCN(CC)c1cccc(O)c1`, the Potency entry in assay [1], in assay [2], in assay [3], in assay [4], in [5] and in [6] was “inactive” in each case. For the same compound, the Potency result in [7], in assay [8], in assay [9], in assay [11], in [12] and in assay [13] was “inactive” in each case. Besides, the Potency in assay [10] is 55.6 µM (active).

As to `CCCCC(CC)COS(=O)(=O)O` (centres undefined), the Potency entry in assay [1], in [2], in assay [3], in assay [4], in assay [5] and in [6] was “inactive” throughout. For the same compound, the Potency entry in assay [14], in assay [7], in [8], in [11], in assay [12] and in assay [13] was “inactive” in each case.

With `CC(C)c1ccc(C#N)cc1`, the Potency entry in assay [1], in assay [2], in [3], in assay [4], in assay [5] and in assay [6] was “inactive” in each case. Also, the Potency result in assay [14], in assay [7], in assay [8], in [9], in assay [11] and in assay [12] was “inactive” in each case. Also, the Potency entry in [13] is “inactive”.

Take `CNC1CCCN(c2c(F)cc3c(=O)c(C(=O)O)cn(C4CC4)c3c2OC)C1` (centres undefined): the Potency entry in [1], in assay [2], in assay [3], in assay [4], in assay [5] and in assay [14] was “inactive” throughout. The Potency result in assay [7], in assay [8], in assay [9], in assay [10] and in assay [11] was “inactive” throughout.

With `Cc1cc(CCC(=O)OCCOCCOCCOC(=O)CCc2cc(C)c(O)c(C(C)(C)C)c2)cc(C(C)(C)C)c1O`, the Potency entry in assay [1], in [2], in assay [3], in assay [4], in [5] and in [14] was “inactive” each time. Also, the Potency entry in [7], in assay [8], in assay [9], in assay [10] and in assay [11] was “inactive” each time.

Consider `CCCCCCCCCCCCCCCCCC(=O)OCC(CC)CCCC` (centres undefined), for which the Potency entry in [1], in assay [2], in [3], in assay [4], in assay [5] and in assay [14] was “inactive” each time. In addition, the Potency result in [8], in assay [9], in assay [10] and in [11] was “inactive” each time.

Take `COC(=O)c1sccc1S(N)(=O)=O`: the Potency entry in [1], in assay [2], in assay [3], in assay [4], in [5] and in [6] was “inactive” each time. In addition, the Potency result in assay [14], in [8], in [9], in [10], in [11] and in assay [12] was “inactive” each time. Further, in assay [13], the Potency entry is “inactive”.

Consider `CC(CCc1ccc(O)cc1)NCCc1ccc(O)c(O)c1` (centres undefined), for which the Potency result in assay [1], in assay [2], in assay [3], in assay [16], in assay [18] and in assay [6] was “inactive” each time. Besides, the Potency entry in assay [14], in [7], in assay [8], in assay [11], in assay [12] and in assay [13] was “inactive” each time. Also, the call in assay [15], in assay [17], in assay [19] and in assay [20] was inactive.

In the case of `Cc1cn([C@H]2C[C@H](F)[C@@H](CO)O2)c(=O)[nH]c1=O`, the Potency result in assay [1], in assay [2], in [3], in [5], in [6] and in assay [14] was “inactive” throughout. For the same compound, the Potency entry in assay [7], in assay [8], in assay [9] and in assay [10] was “inactive” throughout.

With `CCSC(=O)N(CC)CC`, the Potency result in [1], in assay [2], in assay [3], in assay [6], in [14] and in assay [7] was “inactive” each time. For the same compound, the Potency result in assay [8], in assay [9], in [10] and in assay [11] was “inactive” each time.
